# Assay outcomes deposited in PubChem by several laboratories.
# HIF-2a block: inhibitors of HIF-2a; AID 624352; inhibition, % at 18.8 µM; 360,000 compounds, 0.72% hits; 786-0 RCC cells HIF-2a reporter, luciferase luminescence, overnight;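 active means inhibition of the luminescence signal of 40% or more relative to plate controls, in a single-dose primary screen at 18.75 µM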
# KKLEB tox: reduces viability of KKLEB cystic fibrosis airway cells. 360,000 compounds, 0.36% hits. AID 602141. KKLEB CF airway cells viability, ATPlite luminescence, overnight; active compounds read low; cells stimulated with P. aeruginosa culture filtrate. activity change (cytotoxicity), % at 5 µM;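 active means corrected activity change at or below -50% at 5 µM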
# Shn3 3UTR inh: reduces Shn3 3'UTR luciferase signal in osteoblasts. Clone20 osteoblast Shn3 3'UTR firefly luciferase, 24 h. inhibition, % at 12.5 µM. 360,000 compounds, 0.52% hits. AID 588674;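 active means mean inhibition of at least 75% with every replicate also reaching 75%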;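 further: 0% = median of neutral control wells and 100% = pilot-screen positive control compound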
# Peg3 promoter: reduces Peg3 promoter-driven luciferase expression in HeLa. inhibition, % at 20 µM. AID 588405. HeLa PEG-Prom luciferase reporter, luminescence, overnight. 360,000 compounds, 1.7% hits;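 active means inhibition of at least 50% at 20 µM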
# CF NFkB block: inhibitors of cystic fibrosis induced NF-kB; KKLEB NF-kB-GFP reporter, PAF-induced, GFP fluorescence overnight; inhibition, % at 5 µM; 360,000 compounds, 0.86% hits;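 active means at least 50% inhibition at 5 µM, scaled per plate between neutral and stimulator controls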;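 further: PAF is a Pseudomonas aeruginosa culture filtrate used as stimulus; plate controls were PAF-stimulated DMSO wells for no effect and unstimulated DMSO wells for full effect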
# Active calls of the source: *. This is a sample that favours compounds with a hit; in the whole collection about 2.6% have one here.
SMILES,HIF-2a block,KKLEB tox,Shn3 3UTR inh,Peg3 promoter,CF NFkB block
COc1ccccc1OCC(=O)c1[nH]c(C)c(C(C)=O)c1C,-5,4,85*,-18,-25
C[C@H](CO)N1C[C@H](C)[C@@H](CN(C)C(=O)Nc2ccc(C(F)(F)F)cc2)Oc2c(NC(=O)Nc3ccc(C(F)(F)F)cc3)cccc2C1=O,8,-20,17,56*,5
CC1(C)N=C(N)N=C(N)N1c1ccc(CCCCc2ccccc2)cc1,30,-18,89*,24,-7
O=C(/C=C/c1cccc([N+](=O)[O-])c1)c1cccs1,-3,-1,10,99*,44
Nc1c(N(CCC2=CCCCC2)C(=O)COc2ccc(F)cc2)c(=O)[nH]c(=O)n1Cc1ccccc1,0,-8,53,97*,11
Cc1cccnc1C(NC(=O)C1CCN(Cc2ccc(Oc3ccccc3)cc2)CC1)c1ccc(F)cc1 (stereo not drawn),8,-27,9,18,13
CCN1CCN(C(=O)C(=O)c2cn(CC(=O)N(CC)CC)c3ccccc23)CC1,5,-7,3,63*,6
O=[N+]([O-])c1cc([N+](=O)[O-])c2cccnc2c1Oc1ccccc1O,6,-11,43,51*,16
Cc1[nH]n(-c2ccccc2)c(=O)c1N=Nc1ccccc1O,-137,-4,85*,-7,17
CC(C)C[C@H]1CN([C@@H](Cc2ccc(O)cc2)CN2CCC[C@@H]2CN2C(=S)NC[C@@H]2Cc2ccccc2)C(=S)N1CCc1ccccc1,-15,-24,49,19,9
COc1ccc(CC(N)c2csc(NC(=O)c3cc(C(C)(C)C)nn3Cc3ccccc3)n2)cc1 (stereo not drawn),22,-52*,94*,100*,58*
Cc1ccc2nc(NNC(=O)c3ccc4c(c3)OCCO4)sc2c1,-18,-16,-11,-11,25
C=CC[C@H](CC(=O)N[C@H](CO)Cc1ccccc1)C(=O)N[C@@H](COC(=O)[C@@H](CC=C)CC(=O)OC(C)(C)C)Cc1c[nH]c2ccccc12,7,9,8,63*,2
COc1ccc(CC(N)c2csc(Nc3cc(Oc4ccccc4)ncn3)n2)cc1 (stereo not drawn),13,-7,-7,36,-9
CCn1c2ccccc2nc2cc3c(cc21)c(Cl)c(=O)c1ccccc13,54*,-38,-4,62*,81*
CN(C)c1ccc(C2/C(=C(/O)c3ccc(Br)cc3)C(=O)C(=O)N2C)cc1 (stereo not drawn),49*,1,25,16,-5
CN(Cc1ccccc1)CC(O)COc1ccc(CNCc2ccc(Cl)s2)cc1 (stereo not drawn),24,-13,24,54*,8
C=CCN=c1scc(-c2ccco2)n1/N=C/c1ccc(O)c(O)c1O,-109,-7,91*,-103,23
O=C(NCC1CCCO1)C1CCCN1C(=O)Nc1ccc(Cl)cc1 (stereo not drawn),18,-1,-11,-10,-5
COC(=O)c1cc(=O)n(Cc2ccc3c(c2)OCO3)c(=Nc2ccccc2)s1,16,1,8,17,16
Cc1ccc(C(=O)Nc2nnc(NC(=S)Nc3ccccc3)s2)cc1,-123,-2,-23,-77,65*
Nc1cc(=O)[nH]c(SCCSc2cc(Cl)ccc2Cl)n1,19,1,1,54*,8
O=S(=O)(/N=C/c1ccccc1O)c1cccs1,2,13,1,2,-12
CC(/C=C\c1ccccc1)=C/C(=O)O,7,1,-10,8,7
CC(=O)[C@@]1(O)CC[C@H]2[C@@H]3C[C@H](C)C4=CC(=O)C=C[C@]4(C)[C@@]3(F)[C@@H](O)C[C@@]21C,22,25,10,4,72*
SMILES,HIF-2a block,KKLEB tox,Shn3 3UTR inh,Peg3 promoter,CF NFkB block
Cc1cc(OCC(=O)Nc2ccccc2N2CCOCC2)c(C(C)C)cc1Cl,3,-6,45,15,19
CC(C)c1ccc(NC(=O)Nc2nc(C(N)C(C)C)cs2)cc1 (stereo not drawn),-10,-13,14,96*,8
CCOC(=O)C(Cc1ccc(O)cc1)NC(=O)CCc1c[nH]c2ccccc12 (stereo not drawn),13,3,-5,-2,-7
CCn1c(SCC(=O)c2cc(OC)ccc2OC)nnc1-c1ccncc1,0,-5,4,70*,5
COc1cc(NC(=O)c2cc3nc(-c4ccccc4)cc(-c4ccccc4)n3n2)cc(OC)c1OC,17,-5,79,57*,29
O=C(CCl)N1CCN(S(=O)(=O)c2ccc3ccccc3c2)CC1,31,-19,4,110*,-20
O=C(/C=C/c1ccccc1)c1ccc2ccccc2c1,-220,8,-61,78*,-24
CCOC(=O)C1=C(COC(=O)CCc2ccc(CC)cc2)NC(=O)NC1C (stereo not drawn),1,15,-1,-9,-5
Cc1sc2nc(C(C)C)nc(SCC(=O)N3c4ccccc4CC3C)c2c1C (stereo not drawn),20,-20,5,11,8
CC(=O)NCc1ccc(-c2csc(NC(=O)CCc3nc4ccccc4c(=O)[nH]3)n2)s1,8,8,-13,17,11
O=C(NNC(=S)NC(=O)c1sc2ccccc2c1Cl)c1ccc(Cl)cc1,-95,-65*,-41,-23,76*
O=C(CSc1nccc(=O)[nH]1)NC1CCCC1,12,3,-3,11,-3
COc1ccc(NC(=O)c2ccc3c(c2)C(=O)N(CC2CCCO2)C3=O)c(OC)c1 (stereo not drawn),10,0,-6,-10,1
COC(=O)C1CCN(S(=O)(=O)CCNC(=O)c2ccc(F)cc2)CC1,10,6,7,5,-10
Cc1ccc(C(=O)Nc2cccnc2)cc1C,-195,-2,-60,-188,-1
COc1ccccc1-c1nnc2sc(C3CCCCC3)nn12,-3,5,12,7,3
O=C(N/C(=C/c1cccnc1)C(=O)N1CCOCC1)c1ccco1,8,3,-14,2,4
COc1ccc(C(=O)O)cc1NCc1cccnc1,13,5,8,7,-13
CCCCCCCN1C2=NCCCN2c2ccccc21,10,-11,87*,17,9
O/C(=C\c1nc2ccccc2[nH]1)c1cccs1,-247,8,-65,-237,-42
COc1ccccc1CCC(=O)OCC(=O)Nc1ccc(C(N)=O)cc1,5,-84*,-7,7,67*
Cc1cc(C)nc(Sc2ccc([N+](=O)[O-])cc2[N+](=O)[O-])n1,-40,-20,1,44,25
NC(Cc1ccc(Cl)cc1)c1csc(NC(=O)Nc2ccccc2-c2ccccc2)n1 (stereo not drawn),9,-34,19,90*,33
COc1ccc(C2=Nn3c(nnc3-c3ccccc3C(F)(F)F)SC2)cc1OC1CCOC1 (stereo not drawn),28,-8,4,34,30
